The panel holds about 79,000 compounds, 15% with a hit somewhere; the sample as a whole holds those more often. A number with no mark means an inactive call. The source made the active and inactive calls. Rule as the data show it: active = growth inhibition above about 70%; inactive = the rest.

The nature of the assay: NCI Yeast Anticancer Drug Screen. Data for the sgs1 strain (AID 173).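 Also: 0% = growth of vehicle-only control cultures.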 The conditions noted are these: S. cerevisiae sgs1 mutant, active compounds read high. The protocol:
Growth inhibition of yeast strains with defined genetic alterations is measured as a screen for potential anti-cancer activity. Selected strains with alterations in DNA damage repair or cell cycle control were exposed to compounds and growth inhibition was measured relative to vehicle treated controls. The strain used in this assay is sgs1

With `Cc1c2cc[n+](CCO)cc2c(C)c2c1[nH]c1ccc(O)cc12`, the growth inhibition (at 1.2 µM) is 18%; the growth inhibition (at 3.7 µM) was 19%; the growth inhibition (at 11.0 µM) is 17%; the growth inhibition (at 33.0 µM) is 25%; the growth inhibition (at 100.0 µM) was 42%.
In the case of `COc1cc2c(cc1O)[C@H](C)C(c1ccccc1OC)O2` (stereo not given in full), the growth inhibition is -10% (at 1.2 µM); -17% (at 3.7 µM); -12% (at 11.0 µM); 10% (at 33.0 µM); 96% (active) (at 100.0 µM).
Take `CC1(C)CC(=O)C(/C=N/c2nc(-c3ccc(Br)cc3)cs2)=C(O)C1`: the growth inhibition (at 1.2 µM) is 10%; the growth inhibition (at 3.7 µM) was 15%; the growth inhibition (at 11.0 µM) is 49%; the growth inhibition (at 33.0 µM) was 97% (active); the growth inhibition (at 100.0 µM) was 98% (active).
Taken in the same sequence, the figures for `Nc1ccc(/C=C/c2ccc3cccnc3c2)cc1` were -1%, 1%, 3%, 20% and 46%.
In the same order, the values of `C=COC(=O)N[C@H]1CCc2cc(OC)c(OC)c(OC)c2-c2ccc(SC)c(=O)cc21` are -2%, -3%, 1%, 14% and 73% (active).
`CC(=O)Oc1ccc2c(c1)Cc1cc(N3C(=O)C=CC3=O)ccc1-2`: the growth inhibition was 16% (at 1.2 µM); 33% (at 3.7 µM); 79% (active) (at 11.0 µM); 98% (active) (at 33.0 µM); 97% (active) (at 100.0 µM).
In the same order, the values of `O=C(NNc1ccccc1)C(CCCCNS(=O)(=O)Cc1ccccc1)NS(=O)(=O)Cc1ccccc1` (stereo not given) are 2%, 7%, 25%, 42% and 68%.
In the case of `Cc1ccc(NC(=O)CCC(=O)C(C)C(=O)c2ccccc2)c(C)c1` (stereo not given), the growth inhibition by setting is: (at 1.2 µM) 0%; (at 3.7 µM) -1%; (at 11.0 µM) -3%; (at 33.0 µM) -1%; (at 100.0 µM) -1%.

For the origin of these results see PubChem BioAssay (NCI).
